From PubChem BioAssay
DAX1 inh-1 – DAX1 (NR0B1) inhibition, primary screen. HEK293T StAR-luciferase reporter, SF-1/DAX-1 repression relief. inhibition, % at 6.8 µM. actives 1.1% (n = 370,000);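 active = inhibition above the mean over all tested compounds plus 3 SD, cut at about 3.6% in these data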;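 note: 0% = DAX-1 cells with DMSO and 100% = cells lacking DAX-1 with DMSO; higher inhibition means more luminescence from relief of DAX-1 repression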
ssDAF-12 act – activates DAF-12 receptor from parasite S. stercoralis; HEK293 ssDAF-12/GRIP1 lit1-tk-luc reporter, luminescence; % of 3 µM dafachronic acid response; activation, % at 6.8 µM; actives 1% (n = 370,000); AID 652126;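 active = activation above the mean over all tested compounds plus 3 SD, cut at about 0.9% in these data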;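 note: 0% = DMSO-only wells and 100% = 3 µM delta7-dafachronic acid wells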
hcDAF12 agonist – H. contortus DAF-12 activation, primary screen. actives 1.4% (n = 370,000). HEK293 hcDAF-12 lit1-tk-luc reporter, luminescence; 0% DMSO, 100% Δ7-dafachronic acid. activation, % at 6.8 µM;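 active = activation above the mean of all tested compounds plus 3 SD, cut at about 5.5% in these data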;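 note: 100% = response to 3 µM Δ7-dafachronic acid high control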
hgDAF-12 ag – agonists of H. glycines DAF-12 nuclear receptor; AID 687014; actives 1.8% (n = 370,000); HEK293 GAL4-hgDAF12 UAS-luciferase reporter, agonist luminescence; normalized to butyrate control; activation, % at 6.8 µM;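 active = activation above a cutoff set at the mean of all screened compounds plus 3 SD, cut at about 10% in these data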;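 note: 0% = DMSO wells and 100% = sodium butyrate wells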
DAX1 inh-2 – NR0B1 (DAX1) inhibition; actives 0.99% (n = 340,000); HEK293 Gal4-DAX1 luciferase reporter, luminescence; P51843; inhibition, % at 6.75 µM;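 active = inhibition above the mean over all tested compounds plus 3 SD, cut at about 4.2% in these data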;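 note: 0% = DAX1-transfected cells with DMSO and 100% = empty-vector control cells with DMSO; inhibition shows as a rise in luminescence from relieved DAX1 repression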
Target sequence (P51843 207-470 limits assumed): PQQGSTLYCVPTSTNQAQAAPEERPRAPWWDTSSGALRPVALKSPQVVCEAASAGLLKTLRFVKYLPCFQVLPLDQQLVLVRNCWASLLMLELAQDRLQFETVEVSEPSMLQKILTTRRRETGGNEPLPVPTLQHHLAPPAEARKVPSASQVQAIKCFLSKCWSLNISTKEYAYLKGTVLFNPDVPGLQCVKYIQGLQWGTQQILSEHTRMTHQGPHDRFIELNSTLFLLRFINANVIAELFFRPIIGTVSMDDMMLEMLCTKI
Starred values were filed as active, the others as inactive; . = no result shown. In the library only some 4.1% were active in any assay of this set; here they are far more common.

SMILES	DAX1 inh-1	ssDAF-12 act	hcDAF12 agonist	hgDAF-12 ag	DAX1 inh-2
O=C(NC(=S)Nc1ccc(Br)c(Cl)c1)C1CC1	0	0	5.8*	2	1
COC(=O)[C@]12C[C@H](CC(=O)NCC3CCCCC3)C(=O)N(CCc3ccc(OC)c(OC)c3)C1=C[C@H](C(C)(C)C)O[C@@H]2C	0	-1	-1	1	.
Cc1ccc(OCCCC(=O)NC2CCCCC2)cc1	0	-1	-3	1	5.0*
CCOC(=O)[C@]12CCCCC/C=C\1N(CCc1ccc(Cl)cc1)C(=O)[C@H]2CC(=O)N1CCCCC1	-2	-2	-2	-3	.
COc1cc(/C=N/Nc2ccc(C(F)(F)F)cn2)ccc1O	0	0	3	4	-1
Cc1cc(C(=O)O[C@H]2CCC[C@@]3(C(=O)N(Cc4ccccc4)c4ccccc43)[C@H]2NC(=O)CCc2ccccc2)no1	-1	-2	-3	1	.
CCCC(=O)Nc1cnc(NC(=O)c2cccc(F)c2)cc1C	3	1	4	13*	-1
Cc1cc2nn(-c3ccccc3)nc2cc1NC(=O)c1cccs1	0	-1	1	4	1
CN1C(=O)C[C@@](C#N)(C(=O)NCc2ccc3c(c2)OCO3)[C@H]1c1ccccc1	2	0	1	3	.
CC(=O)N1CCN(c2ccccc2NC(=O)COc2ccc(Br)cc2)CC1	-1	-2	-2	0	0
COc1ccc2c(n1)Sc1nc3ccccc3nc1N2	-2	1	2	4	5.5*
CCC1CCc2c(sc(NC(=O)c3ccoc3C)c2C(N)=O)C1 (centres undefined)	-1	-1	5.9*	5	-1
CCSc1nnc(NC(=O)c2ccccc2C)s1	4.4*	-1	2	13*	4
CSCCNC(=O)C1(C)CCN1C(=O)C/C=C/c1ccccc1 (centres undefined)	0	1.2*	2	1	.
Cc1cccc(/C=N/NC(=O)c2ccc(Br)cc2)c1	2	0	4	12*	2
Cc1ccc(O)c(C2=Nc3ccccc3N=C(c3ccc([N+](=O)[O-])cc3)C2)c1	1	1.0*	5	6	0
COc1ccc(NC2=Nc3ccccc3CC2)cc1	3	0	3	11*	2
Cc1cc(C)c(S(=O)(=O)n2ccc3ccccc32)c(C)c1	1	1.7*	-1	1	0
O=C(c1ccccc1)N1CCN(S(=O)(=O)c2ccc(Cl)c(C(F)(F)F)c2)CC1	1	-1	1	0	1
O=C(Cc1cn(Cc2ccccc2)c2ccccc12)Nc1ccc(Oc2cccnc2)cc1	1	-1	-2	2	.
O=c1[nH]c2ccccc2nc1-c1c[nH]c2ccccc12	1	0	6.5*	3	2
CCC(C)NS(=O)(=O)c1ccc(NC(=O)c2cccs2)cc1 (centres undefined)	-1	-1	-2	1	0
COc1ccc(O)c(C(=O)c2cnn(-c3ccccn3)c2)c1	1	-1	1	2	0
FC(F)(F)c1ccc(Cn2ccc3ccc(-c4ccc5ccn(Cc6ccc(C(F)(F)F)cc6)c5c4)cc32)cc1	-1	-1	0	4	.
O=C(OCC#CCSc1nnc(-c2cccc(F)c2)o1)c1ccc(F)cc1	.	-1	1	0	.
SMILES	DAX1 inh-1	ssDAF-12 act	hcDAF12 agonist	hgDAF-12 ag	DAX1 inh-2
COC(=O)C1CN(Cc2ccccc2)CCS(=O)(=O)N1Cc1cn(Cc2ccc(C)cc2)nn1 (centres undefined)	-1	-2	-3	0	.
COC(=O)[C@]12C[C@H](CC(=O)NCC34CC5CC(CC(C5)C3)C4)C(=O)N(Cc3cccc4ccccc34)C1=C[C@H](COCc1ccccc1)O[C@@H]2C	0	-1	-2	2	.
c1ccc(-c2nnc(-c3ccccc3)nn2)cc1	1	1.0*	5	9	.
Brc1ccccc1-n1nnc(-c2cnc3ccccc3c2)n1	5.2*	3.5*	17*	13*	1
C[C@@H]1CNCCN1c1ccc(N2CCS(=O)(=O)CC2)c(C#N)c1	1	-1	0	-2	.
Oc1ccc(Br)cc1-c1cc(-c2ccccc2Cl)[nH]n1	1	-1	4	11*	0
O/N=C/c1cc(Br)cc(Br)c1OCc1ccccc1	0	-2	-2	-4	-1
Cc1ccc2nc(-c3ccc(NC(=S)NC(=O)C(C)C)cc3)sc2c1	2	0	4	5	2
CCCCn1c(N)c(N(CC(C)C)C(=O)c2cc(C)nc3ccccc23)c(=O)[nH]c1=O	-1	-1	-1	1	-1
CN(C)c1ccc(-c2ccccc2)nn1	3.8*	0	3	8	1
O=c1[nH]c(-c2ccc(O)cc2)nc2scc(-c3cccs3)c12	2	-1	2	13*	1
O=C(NCCN1C(=O)S/C(=C\c2cccnc2)C1=O)C1CC(=O)N(Cc2ccco2)C1 (centres undefined)	0	1.2*	4	2	0
O=C(Nc1ccc(N2CCOCC2)c(Cl)c1)c1ccccc1F	3.7*	0	2	8	3
CC(C)CN1CCC(CN2C(=S)NC[C@@H]2Cc2ccccc2)CC1	3	-1	-2	0	.
CCOC(=O)c1ccc(NC(=O)OC[C@@H]2CSCCS(=O)(=O)N2)cc1	-2	-1	2	-3	.
CCOC(=O)CC[C@@]1(C(=O)OCC)C[C@@H](CC(=O)N2CCOCC2)C(=O)N2CCCC=C21	0	-1	0	-2	.
COc1ccc(C(=O)/C(=C/N(C)C)S(=O)(=O)c2ccccc2)cc1	2	-1	3	12*	1
CCCCCn1nnc2c(=O)oc3ccccc3c21	0	1.1*	-1	-2	0
Oc1ccc(-c2nn[nH]n2)c2cccnc12	.	-2	1	0	.
COCO[C@@H]1CC(CO)=C[C@H]2OCO[C@H]21	.	-1	0	-4	.
COc1ccc(Cn2c(C3CC3)nc3ccc(NC(=O)C4CC4)cc3c2=O)cc1	2	1	3	11*	3
COc1cc(NC(=O)c2cc(C)on2)c(OC)cc1Cl	.	-1	3	7	.
CC(=O)c1ccc(N2Cc3ccccc3/C2=N\C(=O)Nc2ccc(Cl)cc2)cc1	1	1	2	12*	2
CC(=O)N1CCN(C(=O)c2ccc(-c3ccccc3Cl)o2)CC1	3	-1	3	5	1
O=C1c2ccccc2C(=O)C12OC2c1ccc(Cl)cc1Cl (centres undefined)	0	1.5*	5	-1	1
Cc1ccc2c(c1)NC(=O)C(CC(=O)NCCCN1CCCCC1)O2 (centres undefined)	0	-1	-1	6	4.5*
COc1ccc(-c2cc(-c3nnc(SCC(=O)Nc4ccc(OCc5ccccc5)cc4)n3N)[nH]n2)cc1	-3	-1	1	2	.
